Screening data deposited in PubChem by several laboratories.
Keap1-Nrf2 PPI: inhibitors of human Keap1-Nrf2 protein-protein interaction; AID 504523; inhibition, % at 9.4 µM; Q14145; actives 0.15% (n = 340,000); Keap1 Kelch-Nrf2 peptide fluorescence polarization, 1536-well; in the data active means inhibition above about 12%;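 further: human Keap1 Kelch domain with fluorescein labeled Nrf2 9mer peptide probe; higher means more block of Keap1 binding to Nrf2 peptide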
cardiac RTF act: increases calcium sensitivity of human cardiac regulated thin filaments; P19429+P45379; IANBD-labeled TnC RTF fluorescence at EC20 calcium; 0% EC20 calcium, 100% full calcium; activation, % at 7.2 µM; actives 0.24% (n = 340,000); AID 493008;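 active means activation above the mean over all tested compounds plus 3 SD, cut at about 30% in these data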;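 further: rise in fluorescence read as greater calcium sensitivity of cardiac thin filaments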
RTF Ca sens inh: cardiac RTF calcium desensitization. IANBD-labeled cardiac RTF, Ca2+ fluorescence. inhibition, % at 7.15 µM. actives 0.12% (n = 340,000). AID 493244;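 active means inhibition above the mean inhibition of all tested compounds plus 3 SD, cut at about 17% in these data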;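 further: assay run at fixed EC70 calcium of 1.6 mM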
LANA DNA inh: KSHV C-LANA DNA binding inhibition. inhibition, % at 9 µM. MBP-C-LANA/FAM-LBS DNA binding, fluorescence polarization. actives 0.078% (n = 340,000);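 active means highest replicate inhibition at or above 60% at 9 µM, even if other replicates fall short; inactive means all replicates below 60% inhibition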
E coli Lon inh: inhibits E. coli Lon protease; purified E. coli Lon protease, fluorescence polarization; inhibition, % at 7.94 µM; actives 0.42% (n = 360,000); AID 602123; in the data active means inhibition above about 13%, passing the limit was not always enough
Target sequence (P0A9M0 whole entry, looked up): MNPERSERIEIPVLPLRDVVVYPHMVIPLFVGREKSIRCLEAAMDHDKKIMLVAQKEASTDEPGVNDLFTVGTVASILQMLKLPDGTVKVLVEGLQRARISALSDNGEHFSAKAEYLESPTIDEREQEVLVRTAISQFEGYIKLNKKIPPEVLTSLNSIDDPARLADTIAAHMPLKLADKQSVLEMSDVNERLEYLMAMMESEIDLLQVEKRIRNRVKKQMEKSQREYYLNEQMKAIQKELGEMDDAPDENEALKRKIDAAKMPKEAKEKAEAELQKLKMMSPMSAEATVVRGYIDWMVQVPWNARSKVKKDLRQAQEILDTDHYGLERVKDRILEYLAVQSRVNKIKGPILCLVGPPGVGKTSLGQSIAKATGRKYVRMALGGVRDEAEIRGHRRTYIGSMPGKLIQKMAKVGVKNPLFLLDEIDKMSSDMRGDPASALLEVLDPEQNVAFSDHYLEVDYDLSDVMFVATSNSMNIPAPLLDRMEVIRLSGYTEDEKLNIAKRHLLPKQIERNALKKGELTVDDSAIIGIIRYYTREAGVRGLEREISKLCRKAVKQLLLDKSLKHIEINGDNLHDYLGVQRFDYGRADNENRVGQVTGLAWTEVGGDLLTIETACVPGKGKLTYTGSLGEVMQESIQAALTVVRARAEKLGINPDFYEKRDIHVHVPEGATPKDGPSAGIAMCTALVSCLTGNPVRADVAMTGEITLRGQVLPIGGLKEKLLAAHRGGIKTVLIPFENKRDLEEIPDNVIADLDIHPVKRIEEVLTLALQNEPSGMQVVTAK
Keap1 TSA: Keap1 (human) Kelch domain binding; max delta Tm, degrees C; AID 651823; Keap1 Kelch thermal shift, delta Tm; stronger effect = higher value; actives 8% (n = 400); shares compounds with Keap1-Nrf2 PPI; in the data active means max delta Tm above about 0.48 degrees C
Dye-only ctr: dye artifact in Keap1 thermal shift counter-screen; delta Tm, degrees C (test concentration not listed); Sypro Orange dye-only thermal melt, no protein, delta Tm; top dose 26 µM; 140 tested, under 10 active; shares compounds with Keap1-Nrf2 PPI;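 active means at highest dose tested, delta Tm positive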
A number is an active result; i = inactive; nt = no result given; ! = repeats disagree. Hits are enriched below; roughly 0.82% of the tested compounds scored in any of these assays.

SMILES | Keap1-Nrf2 PPI | cardiac RTF act | RTF Ca sens inh | LANA DNA inh | E coli Lon inh | Keap1 TSA | others
CC(C)C[C@@H]1COc2cccc(N3CCSCC3)c2S(=O)(=O)N1 | nt | nt | nt | nt | i | nt
COCCCn1c(=NC(=O)c2ccccc2)c(C#N)cc2c(=O)n3cccc(C)c3nc21 | 14 | i | i | i | 84 | i
CN1CC=C2C(C#N)=C(N)C(C#N)(C#N)[C@H](c3cccs3)[C@H]2C1 | 26 | 41 | i | i | 109 | i | Dye-only ctr=i
CC1=CC(=O)C(Sc2ccc(C)cc2)=CC1=O | nt | nt | nt | nt | i | nt
COc1ccc(C(C)=NNc2ccc([N+](=O)[O-])cc2S(=O)(=O)Nc2ccccc2C(=O)O)c(OC)c1 | 32 | i | i | i | i | 3.3 | Dye-only ctr=i
Cc1noc(C)c1-c1ccc(C(=O)NCCN2CCOCC2)c2occc12 | nt | nt | nt | nt | i | nt
COc1ccc2nc3ccccc3nc2c1NC(=O)c1ccccc1Cl | 16 | i | i | i | i | i
CC(C)(C)c1ccc(CC(=O)N2CCC2(C)C(=O)NS(=O)(=O)c2ccccc2Cl)cc1 (stereo not given) | nt | nt | nt | nt | i | nt
CN1CCN(/N=C/c2ccc(N(c3ccccc3)c3ccccc3)cc2)CC1 | i | i | i | i | i | nt
O=C(CSc1nc2ccccc2c(=O)n1CCCN1CCOCC1)Nc1ccccc1OC(F)F | 19 | i | i | i | i | i | Dye-only ctr=i
Cc1ccc(S(=O)(=O)Nc2ccc(O)c3ccccc23)c(C)c1 | 12.1 | i | i | i | i | 1.23
CN(Cc1cccc(C(F)(F)F)c1)C(=O)[C@H]1O[C@@H](n2ccc(N)nc2=O)[C@H](O)[C@@H]1O | nt | nt | nt | nt | i | nt
CCOCCCn1c(=NC(=O)c2cccs2)c(C#N)cc2c(=O)n3ccccc3nc21 | 23 | i | i | i | i | i
CC(=O)c1cc2cccc(OC3(C)CCN(Cc4ccc(-c5ccccn5)cc4)C3)c2o1 (stereo not given) | nt | nt | nt | nt | i | nt
COc1ccc(NC(=O)CSc2nc(O)cc(=O)n2-c2ccccc2OC)cc1 | i | i | i | i | i | nt
Cc1c(C(=O)NCc2ccccc2C(F)(F)F)sc(=O)n1Cc1ccc(F)cc1 | nt | nt | nt | nt | i | nt
CC1(C)CC(=O)C2=C(C1)OC(N)=C(C#N)C2c1ccccc1[N+](=O)[O-] (stereo not given) | 25 | i | i | i | i | i
O=C(NN=Cc1ccccc1O)c1cccc([N+](=O)[O-])c1 | i | i | i | i | i | nt
Cc1cc(OCC(=O)OCC(=O)N2CCCc3ccccc32)ccc1Cl | nt | nt | nt | nt | i | nt
COc1cc(Cl)c(C)cc1NCC(=O)Nc1cccc(S(=O)(=O)N2CCCC2)c1 | 28 | i | i | i | i | i | Dye-only ctr=i
Oc1[nH]c2ccccc2c1N=Nc1ccccc1 | 19.6 | i | i | i | i | i
COc1cc(OC)nc(Nc2nc(C(N)Cc3ccc(C(F)(F)F)cc3)cs2)n1 (stereo not given) | nt | nt | nt | nt | i | nt
CCCOc1cc(N)ccc1C(=O)OCCN(CC)CC | i | i | i | i | i | nt
Cc1cc(NC(=O)CSc2nnc(-c3ccncc3)n2C)n(-c2ccccc2)n1 | 15 | i | i | i | i | i | Dye-only ctr=i
O=C(CN1C(=O)NC2(CCCC2)C1=O)Nc1cccc(C(F)(F)F)c1 | i | i | i | i | i | nt
SMILES | Keap1-Nrf2 PPI | cardiac RTF act | RTF Ca sens inh | LANA DNA inh | E coli Lon inh | Keap1 TSA | others
O=C1c2cccc3c(N4CCCCC4)ccc(c23)C(=O)N1c1cccc(O)c1 | 27 | 59 | i | i | i | i | Dye-only ctr=i
COc1cc2c3nnc(-c4ccc(F)cc4)c-3cn(Cc3ccccc3F)c2cc1OC | 17 | i | i | i | i | i
CCCCn1nnnc1C(c1cc2ccccc2o1)N1CCN(CC(=O)NC(C)C)CC1 (stereo not given) | nt | nt | nt | nt | i | nt
CC(=O)Nc1ccc2c(c1)N(C(=O)CN(C)C)c1ccccc1CC2 | 123 | i | i | i | i | i
CN(C)c1ccc(/C=N/NC(=O)CCC(=O)NCc2ccccc2)cc1 | 53 | i | i | i | i | i
CC(C)Cn1c(=O)c(C(=O)Nc2cnccn2)c(O)c2ccccc21 | i | i | i | i | i | nt
CCOC(=O)C1=C(C)NC(C)=C(C(=O)OCC)C1c1ccc([N+](=O)[O-])s1 | 39 | nt | nt | i | i | i
COc1cc(/C=C2\NC(=S)N(C)C2=O)ccc1O | i | i | i | i | i | nt
O=C(CCN1C(=O)S/C(=C/c2ccccc2)C1=O)Nc1ccc(O)c(C(=O)O)c1 | i | i | i | i | i | nt
Cc1ccc(S(=O)(=O)Nc2cccc(S(=O)(=O)Nc3ccccc3C(=O)O)c2)c(C)c1 | 15.6 | i | i | i | i | 1.13
C=CCOc1ccc(C=NNc2ccc(S(=O)(=O)Nc3ccccc3C(=O)O)cc2[N+](=O)[O-])cc1OC | 13 | i | i | i | i | 0.91
CCOC(=O)C1(Cc2ccccc2)CCN(Cc2cn(CC(=O)OC)c3ccccc23)CC1 | i | i | i | i | i | nt
C=CCn1c(Sc2ncc([N+](=O)[O-])s2)n[nH]c1=O | 18.7 | i | i | i | i | i | Dye-only ctr=i
O=C(NNc1cc(Cl)ccc1Cl)c1cccs1 | 30.6 | nt | nt | i | i | i
CC(=O)Nc1ccc2c(O)cc(S(=O)(=O)O)cc2c1 | i | i | i | i | i | nt
Cc1cc([N+](=O)[O-])cnc1N1CCOCC1 | i | i | i | i | i | nt
